The source of these data is PubChem BioAssay.

Structures are written as SMILES. Activity calls are given as the source filed them.

One assay has as its target Albumin (Bos taurus) (UniProt P02769). Briefly: bovine serum albumin binders on microarray, profiling panel, artefact control for SMM control protein annotation, biochemical, small-molecule microarray, Alexa647 label, 635/667 nm fluorescence (AID 1118).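 Also: score merges 667 nm emission intensity and signal-to-noise per printed compound spot.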 Particulars: BSA-A647 binding, fluorescence 635 nm, higher = more signal.
Assay [1] can be described thus: small-molecule microarray binders of probe aXIP, primary screen, biochemical, NeuroSMM set, 635/667 nm fluorescence (AID 1119).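 Also: probe is the protein aXip251-270 applied at 1 µg/mL to compound-printed slides; binding of probe to printed compounds measured as 667 nm fluorescence plus signal to noise.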 As to conditions: higher = more signal, called active from +8 up or from −8 down.
Assay [2] can be described thus: small-molecule binders of probe aNOTCH3, primary screen, biochemical, small-molecule microarray, 635/667 nm fluorescence (AID 1120).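 Also: probe is a biotin-tagged antibody raised against NOTCH3 rather than NOTCH3 protein; score merges spot fluorescence near 667 nm with spot signal to noise.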 Particulars: higher = more signal.
Assay [3] can be described thus: small-molecule binders of probe aNOTCH2, primary screen, biochemical, small-molecule microarray, 635/667 nm fluorescence (AID 1121).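 Also: score merges feature fluorescence read at 667 nm with its signal to noise.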 Particulars: higher = more signal.
The target of assay [4] is Carbonic anhydrase 2 (Homo sapiens) (UniProt P00918). Briefly: CAII small-molecule binders, profiling panel, biochemical, small-molecule microarray, Alexa647-labelled CAII (AID 1122). Particulars: CAII-A647 binding fluorescence, higher = more signal.
The nature of assay [5]: COS7 lysate on small-molecule microarray, probe aHis, 635 nm (AID 1123).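 Also: z-score combines 667nm fluorescence intensity with signal-to-noise per printed compound spot.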 Particulars: COS7 cell lysate, fluorescence, higher = more signal.
Assay [6] in a line: compound binding in COS7 lysate, probe aLAP1, primary screen, cell lysate, small-molecule microarray (AID 1124).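 Also: lysate comes from COS7 cells expressing LAP1 and is applied at 0.3 µg/mL; score merges spot fluorescence near 667 nm with signal-to-noise over triplicate slides.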 As to conditions: probe aLAP1, fluorescence, higher = more signal.
The subject of the next assay is Sam68 (KHDRBS1). Briefly: Sam68 small-molecule binders, primary screen, biochemical, small-molecule microarray, 635 nm fluorescence (AID 1125).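 Also: score merges 667 nm channel intensity with signal to noise over triplicate slides.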 As to conditions: small-molecule microarray binding, higher = more signal.
The test system of assay [7] is Chordin-like protein 2 (CHRDL2). In words: CHRDL2 small-molecule binders, primary screen, biochemical, small-molecule microarray, 635 nm fluorescence (AID 1126).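 Also: printed compound slides probed with Chrdl2 protein at 4 µg/mL for 1 h at 4 C; score merges 667 nm emission intensity with signal to noise over three replicate slides.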 As to conditions: small-molecule microarray binding, fluorescence 635 nm; higher = more signal.
Assay [8] deals with Concanavalin-A (Canavalia ensiformis) (UniProt P02866). Briefly: ConA small-molecule binders, primary screen, artefact control for SMM control protein annotation, biochemical, small-molecule microarray, Alexa647 label, 635 nm (AID 1127).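 Also: z combines 667 nm emission intensity with signal-to-noise across three replicate slides.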 As to conditions: ConA-A647 binding fluorescence, higher = more signal.
The nature of assay [9]: anti-His antibody binders, primary screen, artefact control for SMM control protein annotation, biochemical, small-molecule microarray, 635 nm fluorescence (AID 1128).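 Also: score merges feature fluorescence with signal-to-noise for each printed compound spot.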 As to conditions: anti-His Alexa647 antibody binding, higher = more signal.
Assay [10] concerns Human papillomavirus type 1a E7 protein (residues 1-88). Briefly: HPV1a E7 small-molecule binders, primary screen, biochemical, small-molecule microarray, residues 1-88, 635 nm (AID 1129). Particulars: small-molecule microarray binding, fluorescence 635 nm; higher = more signal.
Assay [11] deals with Focal adhesion kinase 1 (Homo sapiens) (UniProt Q05397). In words: small-molecule microarray binders of FAK, primary screen, biochemical, 635/667 nm fluorescence, BSA, DTT (AID 1130).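 Also: composite of spot emission at 667 nm and signal to noise over triplicate slides.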 As to conditions: PTK2 binding, 635 nm fluorescence, higher = more signal.
Assay [12] has as its system Fibrinogen (Alexa647-labelled). Briefly: fibrinogen binders on compound microarrays, profiling panel, artefact control for SMM control-protein annotation, biochemical, small-molecule microarray, 635/667 nm fluorescence (AID 1131).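 Also: z-score merges 667 nm fluorescence with per-spot signal-to-noise over triplicate slides.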 Particulars: fibrinogen-A647 binding fluorescence, higher = more signal.
Assay [13] has as its target Follistatin (Homo sapiens) (UniProt P19883). Briefly: follistatin binders on small-molecule microarrays, primary screen, biochemical, small-molecule microarray, 635/667 nm fluorescence (AID 1132). As to conditions: FST binding, 635 nm fluorescence, higher = more signal.
Assay [14] concerns the target Fibroblast growth factor 2 (Homo sapiens) (UniProt P09038). Briefly: FGF2 binders on small-molecule microarrays, primary screen, biochemical, small-molecule microarray, 635/667 nm fluorescence (AID 1133). As to conditions: small-molecule microarray binding, FGF2, fluorescence 635/667; higher = more signal.
The nature of assay [15]: mitochondrial membrane potential change in A549 cells, profiling panel, cell-based, JC-1 fluorescence, basal, 24 h, 100 nL (AID 1138).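 Also: A549 lung adenocarcinoma cells under basal conditions with no added stimulus; test concentration not given here.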 Particulars: higher = more signal.
The test system of the next assay is Lefty1. Briefly: Lefty1 binders on small-molecule microarrays, primary screen, biochemical, small-molecule microarray, 635/667 nm fluorescence (AID 1139). As to conditions: small-molecule microarray binding, fluorescence 635/667; higher = more signal.
Assay [16] relates to wheat germ agglutinin (Triticum aestivum), Alexa647-labelled. Briefly: wheat germ agglutinin binders on compound microarrays, profiling panel, artefact control for SMM control-protein annotation, biochemical, small-molecule microarray, 635/667 nm fluorescence (AID 1140).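 Also: score merges 667 nm feature emission with signal to noise over triplicate slides.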 As to conditions: WGA-A647 binding, 635 nm fluorescence, higher = more signal.
The target in assay [17] is Luciferin 4-monooxygenase (Photinus pyralis) (UniProt P08659). In words: firefly luciferase enzyme inhibitors, primary screen, biochemical, luminescence, purified enzyme, 2006 set (AID 1141).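 Also: cell-free assay with purified firefly luciferase at 100 ng per well in PBS; test concentration not given here.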 As to conditions: SteadyGlo luminescence, 30 min, higher = more signal, called active from +8 up or from −8 down.
Chain of Luciferin 4-monooxygenase (Photinus pyralis) (P08659 whole entry, looked up): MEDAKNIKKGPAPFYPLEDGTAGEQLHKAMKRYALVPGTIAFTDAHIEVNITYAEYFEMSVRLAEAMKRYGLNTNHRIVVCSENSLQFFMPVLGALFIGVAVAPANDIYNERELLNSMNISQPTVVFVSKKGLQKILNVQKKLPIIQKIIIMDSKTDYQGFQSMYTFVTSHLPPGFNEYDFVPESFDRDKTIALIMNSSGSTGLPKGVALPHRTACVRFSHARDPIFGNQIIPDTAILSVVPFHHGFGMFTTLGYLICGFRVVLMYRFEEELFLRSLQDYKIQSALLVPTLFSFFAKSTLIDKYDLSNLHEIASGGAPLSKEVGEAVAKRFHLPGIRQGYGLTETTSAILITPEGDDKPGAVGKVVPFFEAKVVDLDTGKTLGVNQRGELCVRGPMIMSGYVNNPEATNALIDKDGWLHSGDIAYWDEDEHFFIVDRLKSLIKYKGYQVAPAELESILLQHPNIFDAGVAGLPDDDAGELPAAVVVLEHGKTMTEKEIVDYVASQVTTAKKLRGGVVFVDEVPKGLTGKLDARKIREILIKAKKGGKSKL

Chain of Follistatin (Homo sapiens) (P19883 whole entry, looked up): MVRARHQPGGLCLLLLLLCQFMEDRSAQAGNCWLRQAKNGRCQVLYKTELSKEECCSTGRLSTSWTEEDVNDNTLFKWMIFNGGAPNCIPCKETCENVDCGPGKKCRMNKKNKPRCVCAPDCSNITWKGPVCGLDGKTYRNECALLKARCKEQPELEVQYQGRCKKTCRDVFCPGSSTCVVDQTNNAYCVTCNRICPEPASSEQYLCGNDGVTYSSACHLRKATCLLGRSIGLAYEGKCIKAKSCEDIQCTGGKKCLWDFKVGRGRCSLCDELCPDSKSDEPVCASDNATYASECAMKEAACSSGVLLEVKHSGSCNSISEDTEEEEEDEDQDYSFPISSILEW
Chain of Fibroblast growth factor 2 (Homo sapiens) (P09038 whole entry, looked up): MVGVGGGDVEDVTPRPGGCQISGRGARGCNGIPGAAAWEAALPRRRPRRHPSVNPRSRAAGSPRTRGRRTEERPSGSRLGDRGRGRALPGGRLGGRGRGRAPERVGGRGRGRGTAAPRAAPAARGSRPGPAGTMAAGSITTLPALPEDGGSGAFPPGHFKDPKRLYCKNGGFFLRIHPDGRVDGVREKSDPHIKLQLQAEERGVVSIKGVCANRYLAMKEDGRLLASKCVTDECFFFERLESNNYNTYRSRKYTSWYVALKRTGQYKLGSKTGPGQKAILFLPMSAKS
Chain of Albumin (Bos taurus) (P02769 whole entry, looked up): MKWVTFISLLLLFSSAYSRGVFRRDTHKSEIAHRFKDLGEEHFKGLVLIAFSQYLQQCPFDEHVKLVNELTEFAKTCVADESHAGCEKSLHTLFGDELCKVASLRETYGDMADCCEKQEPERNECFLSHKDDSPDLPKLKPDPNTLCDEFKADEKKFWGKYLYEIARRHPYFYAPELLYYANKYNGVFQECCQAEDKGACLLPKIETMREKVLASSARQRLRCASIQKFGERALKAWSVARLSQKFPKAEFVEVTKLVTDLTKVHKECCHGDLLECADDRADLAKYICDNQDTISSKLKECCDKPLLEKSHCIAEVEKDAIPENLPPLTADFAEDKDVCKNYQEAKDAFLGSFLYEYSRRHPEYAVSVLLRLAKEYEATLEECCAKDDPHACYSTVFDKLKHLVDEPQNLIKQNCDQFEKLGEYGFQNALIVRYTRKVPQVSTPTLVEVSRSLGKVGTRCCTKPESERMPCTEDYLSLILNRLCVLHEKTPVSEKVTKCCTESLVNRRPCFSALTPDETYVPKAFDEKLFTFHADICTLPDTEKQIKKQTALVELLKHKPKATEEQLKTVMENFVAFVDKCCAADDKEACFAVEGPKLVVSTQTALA
Chain of Focal adhesion kinase 1 (Homo sapiens) (Q05397 whole entry, looked up): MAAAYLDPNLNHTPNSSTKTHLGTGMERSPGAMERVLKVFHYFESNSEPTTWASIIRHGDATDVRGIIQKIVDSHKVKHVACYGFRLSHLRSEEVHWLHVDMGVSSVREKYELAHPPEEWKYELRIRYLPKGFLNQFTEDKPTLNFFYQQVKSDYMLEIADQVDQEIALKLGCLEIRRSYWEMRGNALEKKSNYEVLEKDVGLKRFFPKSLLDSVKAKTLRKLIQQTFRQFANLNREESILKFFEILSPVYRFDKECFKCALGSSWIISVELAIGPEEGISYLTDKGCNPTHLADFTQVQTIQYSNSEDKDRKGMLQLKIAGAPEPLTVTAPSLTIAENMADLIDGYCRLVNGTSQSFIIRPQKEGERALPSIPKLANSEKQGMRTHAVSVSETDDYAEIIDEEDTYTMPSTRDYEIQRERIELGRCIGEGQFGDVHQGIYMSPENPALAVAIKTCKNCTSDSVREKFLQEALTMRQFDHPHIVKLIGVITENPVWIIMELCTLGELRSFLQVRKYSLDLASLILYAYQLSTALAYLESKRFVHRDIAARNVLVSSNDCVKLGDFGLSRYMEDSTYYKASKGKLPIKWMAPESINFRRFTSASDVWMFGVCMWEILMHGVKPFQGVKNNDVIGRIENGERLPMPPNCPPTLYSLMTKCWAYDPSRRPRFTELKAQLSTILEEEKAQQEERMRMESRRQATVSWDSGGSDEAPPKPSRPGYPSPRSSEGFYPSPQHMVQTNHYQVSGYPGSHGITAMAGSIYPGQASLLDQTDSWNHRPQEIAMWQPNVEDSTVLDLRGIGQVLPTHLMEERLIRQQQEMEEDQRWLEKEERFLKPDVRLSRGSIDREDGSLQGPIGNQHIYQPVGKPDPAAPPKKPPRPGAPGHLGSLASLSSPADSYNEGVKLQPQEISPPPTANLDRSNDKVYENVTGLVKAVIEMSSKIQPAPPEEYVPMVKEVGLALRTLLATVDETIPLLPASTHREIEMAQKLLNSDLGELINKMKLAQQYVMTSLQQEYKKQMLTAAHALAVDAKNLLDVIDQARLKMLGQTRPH
Chain of Concanavalin-A (Canavalia ensiformis) (P02866 whole entry, looked up): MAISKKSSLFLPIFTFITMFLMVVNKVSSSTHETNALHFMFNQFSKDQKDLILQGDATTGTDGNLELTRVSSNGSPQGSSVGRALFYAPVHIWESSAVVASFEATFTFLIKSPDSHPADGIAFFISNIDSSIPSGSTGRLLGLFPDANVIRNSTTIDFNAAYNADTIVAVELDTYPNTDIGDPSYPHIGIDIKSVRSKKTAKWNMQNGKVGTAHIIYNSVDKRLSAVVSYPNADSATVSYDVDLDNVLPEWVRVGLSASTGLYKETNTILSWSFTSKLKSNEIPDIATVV

Take `O=C1OCC=C[C@H]2OC34C=CCN(c5ccc6ccccc6c5)C(=O)[C@H]3N(CCCO)C(=O)[C@@H]4[C@@H]12` (stereo not given in full): the composite z-score was 0.314 in the assay with Albumin (Bos taurus); -0.256 in assay [2]; -0.07 in assay [3]; 0.709 in [4]; -0.559 in [5]; 1.26 in [6]. Further, the composite z-score with Sam68 (KHDRBS1) was -1.39; in assay [7], -0.824; in assay [8] it was -0.223; in assay [9], -0.349; in assay [10], -0.92; in [11], -0.409. Further, the composite z-score in assay [12] is -0.669; in assay [13] it was 0.0786; in assay [14], -0.989; in the assay on Lefty1, -0.11; in [16], -0.645. The composite Z-score in [1] is 0.102 (inactive). Further, the z-score in [15] was -0.506; in assay [17] it was -0.18 (inactive).
For the compound `CC(C)N1C(=O)c2ccccc2[C@@H](C(=O)NCCCN(C)C)[C@@H]1c1ccc(CO)cc1`, the composite z-score with Albumin (Bos taurus) is 0.955; in [2] it was -0.15; in assay [3], 0.0364; in assay [4] it was 0.901; in assay [5], 0.82; in assay [6], 0.0206. Besides, the composite z-score with Sam68 (KHDRBS1) was 0.297; in [7] it was -1.91; in [8] it was 0.289; in assay [9] it was 0.0674; in assay [10], -0.163; in assay [11], 1.13. Moreover, the composite z-score was -0.305 in assay [12]; -0.631 in [13]; -0.521 in assay [14]; -1.12 in the assay on Lefty1; 0.705 in assay [16]. For the same compound, the composite Z-score in [1] was -0.109 (inactive). For the same compound, the z-score in assay [15] is -0.864; in assay [17] it was 0.571 (inactive).
Regarding `Cc1ccc(S[C@]2(C(=O)NCc3ccccc3)CC(=O)N(Cc3ccccc3)[C@@H]2c2ccc(CO)cc2)cc1`, the composite z-score with Albumin (Bos taurus) was -0.398; in assay [2] it was -0.25; in assay [3] it was -0.149; in [4] it was 0.654; in [5], 1.86; in [6], 0.569. Moreover, the composite z-score was 0.176 in the assay with Sam68 (KHDRBS1); -0.525 in [7]; 0.423 in [8]; 3.05 in [9]; 0.0804 in [10]; 0.691 in [11]. Moreover, the composite z-score in assay [12] is -0.909; in [13] it was -0.211; in assay [14], -0.524; in the assay with Lefty1, -1.33; in [16], -0.425. The composite Z-score in assay [1] was 0.115 (inactive). Further, the figures for the z-score in assay [15] and in assay [17] were 0.561 and -0.627 (inactive), respectively.
Take `CC(C)CNC(=O)[C@@]1(c2ccc([N+](=O)[O-])cc2)CC(=O)N(CC23CC4CC(CC(C4)C2)C3)[C@@H]1c1ccc(CO)cc1I`: the composite z-score is -0.0275 with Albumin (Bos taurus); 0.54 in [2]; -0.0001 in [3]; 0.259 in assay [4]; 2.03 in assay [5]; 0.451 in assay [6]. Further, the composite z-score with Sam68 (KHDRBS1) came to 1.32; in [7] it was 0.499; in assay [8], 0.974; in assay [9], 1.33; in assay [10] it was 1.14; in assay [11] it was 0.775. Also, the composite z-score in assay [12] turned out to be 0.635; in assay [13], 1.39; in assay [14] it was 1.31; with Lefty1, 1.12; in assay [16], 0.352. Also, in assay [1], the composite Z-score was 0.493 (inactive). The z-score in [15] is 1.12; in assay [17], -0.447 (inactive).
For `CC(C)=CCCC(C)=CC(O)C1C=CC2C(=O)N(c3ccccc3)C(=O)C2N1Nc1ccccc1` (stereo not given), the composite z-score is 0.977 in the assay with Albumin (Bos taurus); 0.461 in assay [2]; 0.251 in assay [3]; 0.646 in assay [4]; 1.52 in assay [5]; 0.78 in assay [6]. Moreover, the composite z-score in the assay with Sam68 (KHDRBS1) is 1.27; in assay [7] it was -0.0528; in [8] it was 1.14; in [9], 1.79; in assay [10], 1.18; in assay [11] it was 0.63. The composite z-score in [12] was 1.01; in assay [13], 1.14; in assay [14] it was 0.227; with Lefty1 it was 0.16; in assay [16] it was 1.3. Besides, the composite Z-score in assay [1] was -0.0662 (inactive). The results for the z-score in [15] and in assay [17] were -0.773 and 0.0145 (inactive), respectively.
For `O=C(CS)NCCCCCCNC(=O)[C@H]1C[C@H]2C(=O)NCC(=O)N2[C@H]1c1ccc(O)cc1`, the composite z-score with Albumin (Bos taurus) is -0.523; in assay [2], -0.25; in assay [3] it was -0.14; in assay [4], 0.696; in [5], 0.677; in [6], 0.621. Besides, the composite z-score in the assay with Sam68 (KHDRBS1) was -0.272; in assay [7], 0.129; in assay [8] it was 0.336; in [9] it was 0.0346; in assay [10], -0.591; in assay [11], 0.147. Besides, the composite z-score in [12] was -0.634; in assay [13], 1.11; in assay [14] it was 0.697; with Lefty1, -0.0467; in assay [16] it was -0.223. Besides, in assay [1], the composite Z-score was 0.131 (inactive). For the same compound, the figures for the z-score in assay [15] and in assay [17] were 0.139 and -0.199 (inactive), respectively.
